The values below come from PubChem BioAssay AID720540 (National Center for Advancing Translational Sciences (NCATS), 2013).

Among all 1,300 compounds or so, about 460 (35%) were called active. Another 39% or so got no clear call; they are omitted. Calls follow the shape of the dose curve; as a rule, active = well fitted inhibition curve with a large enough effect; inconclusive = small, poorly fitted or top-dose-only effect; inactive = flat fitted curve, though single readings scatter. Some of the results follow.
Potency is read from the fitted curve at half-maximal effect.

Chain of Protein phosphatase EYA2 (Homo sapiens) (O00167 whole entry, looked up): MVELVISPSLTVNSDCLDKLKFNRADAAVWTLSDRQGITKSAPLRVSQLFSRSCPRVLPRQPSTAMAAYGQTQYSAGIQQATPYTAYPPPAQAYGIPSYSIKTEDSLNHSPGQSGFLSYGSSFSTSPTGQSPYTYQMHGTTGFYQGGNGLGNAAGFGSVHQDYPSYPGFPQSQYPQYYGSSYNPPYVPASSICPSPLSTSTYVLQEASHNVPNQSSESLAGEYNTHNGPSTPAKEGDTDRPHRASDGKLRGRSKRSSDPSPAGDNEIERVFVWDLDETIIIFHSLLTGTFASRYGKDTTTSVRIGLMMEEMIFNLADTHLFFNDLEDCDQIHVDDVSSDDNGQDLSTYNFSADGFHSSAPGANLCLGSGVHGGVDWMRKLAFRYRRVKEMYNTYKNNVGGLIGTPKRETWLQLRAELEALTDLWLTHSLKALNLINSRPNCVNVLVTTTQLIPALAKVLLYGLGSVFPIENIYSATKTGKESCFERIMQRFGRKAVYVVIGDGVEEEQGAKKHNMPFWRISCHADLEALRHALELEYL

This test deals with Protein phosphatase EYA2 (Homo sapiens) (UniProt O00167). As to the kind of experiment: qHTS for Inhibitors of the Phosphatase Activity of Eya2: Confirmatory Assay for Cherry-picked Compounds. Also: nearly all actives have a fitted effect of over 65% in size.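 As to activity change, negative = inhibition: 0% = DMSO wells and -100% = EGTA control giving full inhibition.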 Conditions: purified EYA2 phosphatase activity, qHTS confirmation; series mostly up to 46.1 µM; activity change, negative = inhibition: at the top concentration. The essentials:
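Eya2 (0.2 uM working solution) preincubated 10 min at room temperature with compound in pH 7.5 HEPES buffer with MgCl2, BSA, DTT. OMFP added (50 uM working solution), 10 min more; fluorescence 485/525 nm, normalized to EGTA and DMSO.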
(In general: qHTS replaces the single test concentration by a dilution series.)
On to `COc1ccc2c(c1)C=C/C2=C\c1ccc(N(C)C)cc1`, for which the Potency was 5.36 µM (active).
Regarding `N#C/C(=C\c1ccc(OC(=O)c2ccc(Cl)s2)cc1)c1nc2ccccc2[nH]1`, the “activity change, negative = inhibition” value was -24.6% (inactive).
On the same count and under the same terms, under `O=C(COC(=O)c1cc(=O)[nH]c2ccccc12)Nc1cccc(S(=O)(=O)N2CCOCC2)c1` stands -29.9% (inactive).
For `O=C(Nc1ccc(-c2nc3cccnc3s2)cc1)C1CCCO1` (configuration not stated), the “activity change, negative = inhibition” value was -24.1% (inactive).
Same read-out and setting: as for `COc1cc(CNCc2ccc(OC)cc2OC)cc(OC)c1`, the figure is -15.2% (inactive).
The same measure, in the same setting: under `COc1cccc(OC)c1C(=O)OCC(=O)NCC1CCCCC1` stands -9.42% (inactive).
Turning to `O=c1cc(CSc2ccc(Cl)cc2)nc(-c2ccccn2)[nH]1`, the Potency is 2.13 µM (active).
On the same count and under the same terms, under `Cc1cc(C)c2c(/C=C/c3ccc(N(C)C)cc3)ccnc2c1` stands 9.53 µM (active).
For `COc1ccc(N2CCN(C(c3cccs3)C(C)NC(=O)c3ccc4c(c3)OCO4)CC2)cc1` (configuration not stated), the “activity change, negative = inhibition” value is 1.89% (inactive).
Same read-out and setting: as for `Cc1cc(=O)n2nc(N3CCCC(C(=O)Nc4ccc(C)c(C)c4)C3)sc2n1` (configuration not stated), the figure is -29.7% (inactive).
Same read-out and setting: as for `COc1ccc(C(=O)OCC(=O)Nc2ccc(N3CCOCC3)cc2)cc1`, the figure is -5.25% (inactive); as for `Cn1nnnc1SCC(=O)Nc1ccc2c(c1)OCO2`, -11% (inactive); as for `CC1C(c2ccccc2)=Nn2c(=O)n(-c3ccccc3)c(=O)n21` (configuration not stated), -2.7% (inactive).
For the molecule `Brc1ccc(CSc2ccc3nnc(-c4ccccn4)n3n2)cc1`, the Potency was 19 µM (active).
Same read-out and setting: under `Cc1cccc(N2CC(C(=O)OCC(=O)c3ccc(OC(=O)c4cccs4)cc3)CC2=O)c1C` (configuration not stated) stands 9.53 µM (active).
As for `CCCC(=O)Nc1ccc(NC(=S)NC(=O)c2cccs2)cc1`, the “activity change, negative = inhibition” value is -22% (inactive).
For `CN(C)c1ccc2c(c1)C(=NO)c1ccccc1-2`, the Potency was 9.53 µM (active).
Regarding `CC1(C)CC(=O)c2c(oc3ccc(NS(=O)(=O)c4cccc5cccnc45)cc23)C1`, the “activity change, negative = inhibition” value is -15.7% (inactive).
For `O=C(Nc1ccc(Nc2ccccc2)cc1)c1ccc(Cl)cc1[N+](=O)[O-]`, the “activity change, negative = inhibition” value was -22.8% (inactive).
For the molecule `Cc1nc(S/C(=C\c2ccc(-c3ccc(C(=O)O)c(Cl)c3)o2)C(=O)O)n[nH]1`, the Potency was 15.1 µM (active).
On the same count and under the same terms, under `Oc1c(Cl)cc(CN2CCOCC2)c2cccnc12` stands 0.478 µM (active).
As for `COc1ccccc1N1CCN(/N=C/C=C\c2ccccc2[N+](=O)[O-])CC1`, the Potency was 15.1 µM (active).
As to `CN(C)C(CNC(=O)c1ccc2c(c1)S(=O)(=O)c1ccccc1C2=O)c1ccco1` (configuration not stated), the “activity change, negative = inhibition” value is -29.2% (inactive).
Still for that read-out and setting: under `CS(=O)(=O)c1ccc2nc(NC(=O)c3ccccc3Cl)sc2c1` stands -4.83% (inactive); under `O=S(=O)(c1ccc(Cl)cc1)N1CCOCC1`, 0.87% (inactive); under `Cc1ccc(Nc2nc(-c3cccnc3)nc3ccccc23)cc1`, -29.8% (inactive).
For the molecule `COc1ccc(CC(=O)Nc2cccc(Cl)c2C)cc1S(=O)(=O)N1CCOCC1`, the “activity change, negative = inhibition” value was -7.62% (inactive).
Same read-out and setting: under `COc1ccc(C(=O)CC(=O)Nc2ccc([N+](=O)[O-])cc2)cc1` stands -14.9% (inactive).
Turning to `Cc1cccc(S(=O)(=O)C(C#N)c2nc3ccccc3nc2N2CCOCC2)c1` (configuration not stated), the “activity change, negative = inhibition” value is -19.8% (inactive).
On the same count and under the same terms, as for `O=C(CC(=O)c1c(F)cccc1Cl)c1ccccc1O`, the figure is -12.4% (inactive).
On to `CCN(CC)S(=O)(=O)c1cc(OC)ccc1N=Nc1ccc(O)c2ncccc12`, for which the Potency is 1.35 µM (active).
Regarding `c1ccc2cc(CSCc3nc4ccccc4[nH]3)ccc2c1`, the “activity change, negative = inhibition” value is -26.1% (inactive).
Regarding `O=C(C1=C[C@H](c2ccccc2)C[C@H](OCc2ccc(CO)cc2)O1)N1CCN(Cc2ccccc2)CC1`, the “activity change, negative = inhibition” value was -21.5% (inactive).
Turning to `O=C(CCCl)Nc1cccc2cccnc12`, the Potency is 15.1 µM (active).
The same measure, in the same setting: as for `O=C1c2cccc(Sc3ccccc3)c2C(=O)c2c(Sc3ccccc3)cccc21`, the figure is 3.38 µM (active); as for `C[N+](C)(CCCCCI)c1ccc(/C=C/c2nc3ccccc3s2)cc1`, 13.5 µM (active); as for `Cc1cc(NS(=O)(=O)c2ccc(NC(=O)c3cnc(Cl)c(Cl)c3)cc2)nc(C)n1`, 2.39 µM (active).
With `C/C(=C1/C=Nc2ccccc21)c1ccc(N(C)C)cc1`, the Potency was 19 µM (active).
The same measure, in the same setting: as for `COc1ccc(/C=C(/C#N)C(=O)Nc2ccc(O)cc2)cc1C(=O)O`, the figure is 9.53 µM (active).
As for `CCOC(=O)CNC(=O)C1CCCN(c2ncccn2)C1` (configuration not stated), the “activity change, negative = inhibition” value was 0.81% (inactive).
With `Cc1ccc(S(=O)(=O)Nc2c(C)n(C)n(-c3ccccc3)c2=O)cc1C(=O)OC(C)C(=O)N(C)c1ccccc1` (configuration not stated), the “activity change, negative = inhibition” value was -22.5% (inactive).
Regarding `CCOC(=O)C(C)N1C(=O)S/C(=C\c2ccc(-c3ccccc3C(=O)O)o2)C1=O` (configuration not stated), the Potency was 19 µM (active).
On the same count and under the same terms, under `NC(=O)c1c(NC(=O)c2ccc(N3C(=O)CCC3=O)cc2)sc2c1CCCC2` stands 1.51 µM (active).
As to `CC(=O)Oc1cccc2c1C(=O)C1CC=CC(OC(C)=O)C1C2=O` (configuration not stated), the Potency was 15.1 µM (active).
As for `Cc1ccc(-c2csc(NC(=O)c3ccccc3F)c2C(=O)O)cc1`, the Potency was 7.57 µM (active).
Take `CC(=O)Nc1ccc(S(=O)(=O)NC2=C(N3CCN(Cc4ccccc4)CC3)C(=O)c3ccccc3C2=O)cc1`: the Potency was 19 µM (active).
The same measure, in the same setting: under `O=C(/C=C/c1ccccc1)Oc1cccc2cccnc12` stands 6.75 µM (active); under `Cc1ccc(CNC(=O)C2CCN(S(=O)(=O)c3ccc4nc5c(c(C(=O)O)c4c3)CC(C)CC5)CC2)cc1` (configuration not stated), 8.49 µM (active).
Regarding `CNC(=O)c1ccc(Nc2nnc(-c3ccc(C(N)=O)cc3)c3ccccc23)cc1`, the Potency is 4.78 µM (active).
Regarding `Cn1c(=O)c(N)c2c3c(c(Br)ccc31)C(=O)c1ccccc1-2`, the Potency is 6.01 µM (active).
As to `CCCc1cc(=O)[nH]c(SCC(=O)Nc2ccc(C)cc2)n1`, the “activity change, negative = inhibition” value is -8.55% (inactive).
As to `CCN(Cc1cccc(S(=O)(=O)O)c1)c1ccc(C(=C2C=CC(=[N+](CC)Cc3cccc(S(=O)(=O)O)c3)C=C2)c2ccccc2S(=O)(=O)[O-])cc1`, the Potency was 9.53 µM (active).
Take `NNC(=O)c1nc[nH]c1C(=O)Nc1ccccn1`: the Potency is 8.49 µM (active).
As for `Cc1sc(NC(=O)C2=COCCO2)c(C(N)=O)c1C`, the Potency is 7.57 µM (active).
On to `Cc1ccc(NC(=O)CN2C(=O)S/C(=C\c3cc(Cl)c(OCC(=O)O)c(Cl)c3)C2=O)cc1`, for which the Potency was 19 µM (active).
In the case of `Cn1c(=O)c2cc(S(=O)(=O)Nc3cccc(F)c3)ccc2n(C)c1=O`, the “activity change, negative = inhibition” value is -21.5% (inactive).
`COc1ccccc1NC(=O)CCCCCN1C(=O)c2cccc3cccc(c23)C1=O`: the “activity change, negative = inhibition” value was -15.8% (inactive).
On to `CCOC(=O)N1CCN(S(=O)(=O)c2ccc(C(=O)NNc3nc4ccc(Cl)cc4s3)cc2)CC1`, for which the “activity change, negative = inhibition” value is -26.1% (inactive).
As to `COc1cc(C(C(=O)NC2CCCCC2)N(C(=O)Cc2c[nH]c3ccccc23)c2ccc(C)cc2)cc(OC)c1OC` (configuration not stated), the “activity change, negative = inhibition” value was -26.6% (inactive).
Regarding `COc1ccc(Nc2nc(-c3c(C)nc4ncccn34)cs2)cc1`, the Potency was 3.38 µM (active).
For the molecule `CC1CCCN(c2ccc3nc4ccccc4c(=O)n3n2)C1` (configuration not stated), the Potency was 13.5 µM (active).
As for `O=c1nc2c(O)cccn2c2c1c(=O)[nH]c1ccccc12`, the Potency is 4.26 µM (active).
